# Publication PMC7826789 (International Journal of Molecular Sciences, 2021)
# Experiments:
# Conditions in all cases: Compound Concentration (nM):1000
# [1] = system: PIK3CB
# [2] = system: PIK3CD
# [3] = system: PIK3CG
# [4] = system: T1, PIK4CB
# T1 construct: gene PI4KB
# [5] = system: PIKFYVE
# [6] = system: PIM1
# [7] = system: PIM2
# [8] = system: PIM3
# [9] = system: PIP5K1A
# [10] = system: PIP5K1C
# 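Further: KINOMEscan scanMAX binding as percent activity remaining versus control; lower means stronger binding.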
SMILES,Percent Control [1] [%],Percent Control [2] [%],Percent Control [3] [%],Percent Control [4] [%],Percent Control [5] [%],Percent Control [6] [%],Percent Control [7] [%],Percent Control [8] [%],Percent Control [9] [%],Percent Control [10] [%]
NS(=O)(=O)c1ccc(N/N=C2\C(=O)Nc3ccc(C(=O)NCCc4c[nH]cn4)cc32)cc1 [GW300660X],100,100,95,100,100,32,100,32,100,0.7
COc1cc2ncnc(Nc3ccc4c(cnn4Cc4ccccc4)c3)c2cc1OC.Cl [GW282449A],100,100,100,100,93,100,100,100,100,76
COc1cc(/C=N/Nc2ncnc3[nH]ncc23)ccc1O [GW578748X],54,100,24,5,28,83,100,53,78,0
NS(=O)(=O)c1ccc(N/N=C2\C(=O)Nc3ccc(-c4cnco4)cc32)cc1 [GW276655],98,88,83,75,100,45,96,56,26,55
CN(C)CCNC(=O)Nc1ccc(N(C)c2ccnc(Nc3ccc(CS(C)(=O)=O)cc3)n2)cc1.Cl [GW830900A],84,76,91,11,100,100,100,97,23,86
Cl.O=C(Nc1ccc(Oc2ccc3[nH]c(NC(=O)c4ccco4)nc3c2)cc1)Nc1cc(C(F)(F)F)ccc1F [GW683134A],100,90,100,100,100,100,100,100,100,98
CC1=C(C(=O)Nc2ccc3[nH]ncc3c2)C(c2ccc3ccccc3c2)CC(=O)N1 (centres unmarked) [GSK270822A],70,100,97,73,83,91,100,92,95,99
Cl.O=C(Nc1ccc(Oc2ccc3[nH]c(NC(=O)c4ccccc4)nc3c2)cc1)Nc1cc(C(F)(F)F)ccc1F [GW709042A],100,76,100,100,100,100,100,100,100,98
CN(C)c1cc2c(Nc3ccc4c(cnn4Cc4ccccc4)c3)ncnc2cn1 [GW282974X],89,70,96,100,100,91,93,90,100,100
Cl.c1ccc(Cc2nc3ccc(Nc4ncnc5ccccc45)cc3[nH]2)cc1 [GR269666A],100,98,100,100,100,100,100,100,100,86
O=C1Nc2ccc(C(=O)c3ccco3)cc2C1=Cc1cc(Cl)c(O)c(Cl)c1 [GW406108X],100,79,47,0.8,88,32,61,9.9,88,43
C[C@@H](Oc1cc(-n2cnc3ccc(OC4CCN(C)CC4)cc32)sc1C(N)=O)c1ccccc1Cl [GSK579289A],20,27,11,100,15,19,100,29,21,72
COc1cc(C)c(N(C)C(=O)CN(C)C)cc1Nc1nc(Nc2cccc(F)c2C(N)=O)c2cc[nH]c2n1 [GSK2219385],100,75,100,85,97,90,92,86,100,100
COc1cc(N2CCN(C(C)C)CC2)ccc1Nc1nc(Nc2ccc(F)cc2C(=O)NC[C@@H](O)CO)c2cc[nH]c2n1 [GSK1392956A],96,80,100,100,95,100,100,100,100,100
NS(=O)(=O)c1ccc(N/N=C2\C(=O)Nc3ccc(Cl)cc32)cc1 [GW280670X],100,94,100,100,94,100,100,100,100,80
CC(C)COC(=O)c1ccc2c(c1)/C(=C/Nc1ccc(S(N)(=O)=O)cc1)C(=O)N2 [GW416981X],100,95,100,100,100,81,100,40,33,89
O=C(Nc1n[nH]c2nc(-c3ccc(O)cc3)c(Br)cc12)C1CC1 [SB-725317],100,75,100,100,99,23,0.4,9.3,100,59
NS(=O)(=O)c1ccc(Nc2ncc(-c3ccccc3)o2)cc1 [GW572399X],100,100,100,71,100,100,100,100,100,74
COc1cc(C=NNc2ncnc3c2cnn3-c2ccccc2)ccc1O [GW513184X],100,76,22,34,4.9,100,100,100,29,51
CN1CCN(C(=O)c2ccc(NC(=O)Nc3ccc(N(C)c4ccnc(Nc5ccc(CS(C)(=O)=O)cc5)n4)cc3)cc2)CC1.Cl [GW830263A],100,100,93,97,100,100,100,100,9.3,97
